{
  "source": "the supplement of paper PMC8728848",
  "binders": {"B1": {"name": "PFL (Pseudomonas fluorescens) (protein)", "chain": "MSKYAVANQWGGSSAPWHPGGTWVLGARDNQNVVAIEIKSGDGGKSFTGTMTYAGEGPIGFKAQRTGQNQYNVENQWGGNDAPWHPGGKWVIGGRDNQNVIALSVTSSDGGKNLSGTNTYANEGPIGFRGQIE"}},
  "assay_in_all_cases": "glycan array binding signal (z-score within array); higher = stronger binding",
  "details_in_all_cases": "glycan notation: IUPAC condensed, linker removed",
  "key": {"[1]": {"molecular_target": "Fuc(a1-2)Gal(b1-3)GalNAc(b1-3)Gal(a1-4)Gal(b1-4)Glc", "in_short": "(§1)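 Columns mapping to the same glycan were averaged after glycan names were converted to IUPAC-condensed notation. The data come from 3228 arrays in the Consortium for Functional Glycomics database, limited to those with an available protein sequence. Binding is reported as a within-array Z-score averaged across arrays of one protein sequence and across linkers.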"}, "[2]": {"molecular_target": "Fuc(a1-2)Gal(b1-3)GlcNAc(b1-3)[Gal(b1-4)GlcNAc(b1-6)]Gal(b1-4)Glc", "in_short": "as §1"}, "[3]": {"molecular_target": "Fuc(a1-2)Gal(b1-3)[Fuc(a1-4)]GlcNAc(b1-3)[Fuc(a1-3)[Gal(b1-4)]GlcNAc(b1-6)]Gal(b1-4)Glc", "in_short": "as §1"}, "[4]": {"molecular_target": "Fuc(a1-2)[Gal(a1-3)]Gal(b1-3)GlcNAc(b1-2)Man(a1-3)[Fuc(a1-2)[Gal(a1-3)]Gal(b1-3)GlcNAc(b1-2)Man(a1-6)]Man(b1-4)GlcNAc(b1-4)[Fuc(a1-6)]GlcNAc", "in_short": "as §1"}, "[5]": {"molecular_target": "Fuc(a1-2)[Gal(a1-3)]Gal(b1-4)GlcNAc(b1-2)Man(a1-3)[Fuc(a1-2)[Gal(a1-3)]Gal(b1-4)GlcNAc(b1-2)Man(a1-6)]Man(b1-4)GlcNAc(b1-4)GlcNAc", "in_short": "as §1"}, "[6]": {"molecular_target": "Fuc(a1-2)[GalNAc(a1-3)]Gal(b1-3)GlcNAc(b1-2)Man(a1-3)[Fuc(a1-2)[GalNAc(a1-3)]Gal(b1-3)GlcNAc(b1-2)Man(a1-6)]Man(b1-4)GlcNAc(b1-4)[Fuc(a1-6)]GlcNAc", "in_short": "as §1"}, "[7]": {"molecular_target": "Fuc(a1-2)[GalNAc(a1-3)]Gal(b1-4)Glc", "in_short": "as §1"}, "[8]": {"molecular_target": "Fuc(a1-2)[GalNAc(a1-3)]Gal(b1-4)GlcNAc(b1-3)[Fuc(a1-2)[GalNAc(a1-3)]Gal(b1-4)GlcNAc(b1-6)]GalNAc", "in_short": "as §1"}, "[9]": {"molecular_target": "Fuc(a1-2)[GalNAc(a1-3)]Gal(b1-4)[Fuc(a1-3)]GlcNAc", "in_short": "as §1"}, "Fuc(a1-3)GlcNAc": {"molecular_target": "Fuc(a1-3)GlcNAc", "in_short": "as §1"}, "[10]": {"molecular_target": "Fuc(a1-3)[GalNAc(b1-4)]GlcNAc", "in_short": "as §1"}, "Fuc(a1-4)GlcNAc": {"molecular_target": "Fuc(a1-4)GlcNAc", "in_short": "as §1"}, "[11]": {"molecular_target": "Gal(a1-3)Gal(b1-3)[Fuc(a1-4)]GlcNAc(b1-2)Man(a1-3)[Gal(a1-3)Gal(b1-3)[Fuc(a1-4)]GlcNAc(b1-2)Man(a1-6)]Man(b1-4)GlcNAc(b1-4)GlcNAc", "in_short": "as §1"}, "[12]": {"molecular_target": "Gal(b1-3)[Fuc(a1-4)]GlcNAc(b1-2)Man(a1-3)[Gal(b1-3)[Fuc(a1-4)]GlcNAc(b1-2)Man(a1-6)]Man(b1-4)GlcNAc(b1-4)[Fuc(a1-6)]GlcNAc", "in_short": "as §1"}, "[13]": {"molecular_target": "Gal(b1-4)GlcNAc(b1-2)[Gal(b1-4)GlcNAc(b1-4)]Man(a1-3)[Gal(b1-4)GlcNAc(b1-2)[Gal(b1-4)GlcNAc(b1-6)]Man(a1-6)]Man(b1-4)GlcNAc(b1-4)GlcNAc", "in_short": "as §1"}, "[14]": {"molecular_target": "Gal(b1-4)GlcNAc(b1-2)[Gal(b1-4)GlcNAc(b1-4)]Man(a1-3)[GlcNAc(b1-4)][Gal(b1-4)GlcNAc(b1-2)Man(a1-6)]Man(b1-4)GlcNAc(b1-4)GlcNAc", "in_short": "as §1"}, "[15]": {"molecular_target": "Gal(b1-4)GlcNAc(b1-3)Gal(b1-3)GalNAc", "in_short": "as §1"}, "[16]": {"molecular_target": "Gal(b1-4)GlcNAc(b1-6)[Gal(b1-3)]GalNAc", "in_short": "as §1"}, "[17]": {"molecular_target": "Gal(b1-4)GlcNAc(b1-6)[Gal(b1-4)GlcNAc(b1-3)]GalNAc", "in_short": "as §1"}, "Gal3S(b1-3)GalNAc": {"molecular_target": "Gal3S(b1-3)GalNAc", "in_short": "as §1"}, "Gal6S(b1-4)Glc6S": {"molecular_target": "Gal6S(b1-4)Glc6S", "in_short": "as §1"}, "[18]": {"molecular_target": "GalNAc3S(b1-4)[Fuc(a1-3)]GlcNAc", "in_short": "as §1"}, "Glc(a1-4)Glc": {"molecular_target": "Glc(a1-4)Glc", "in_short": "as §1"}, "[19]": {"molecular_target": "GlcNAc(a1-4)Gal(b1-4)GlcNAc(b1-3)Gal(b1-4)GlcNAc", "in_short": "as §1"}, "[20]": {"molecular_target": "GlcNAc(b1-3)Gal(b1-4)GlcNAc(b1-2)Man(a1-3)[GlcNAc(b1-3)Gal(b1-4)GlcNAc(b1-2)Man(a1-6)]Man(b1-4)GlcNAc(b1-4)GlcNAc", "in_short": "as §1"}, "[21]": {"molecular_target": "GlcNAc(b1-3)Gal(b1-4)GlcNAc(b1-3)GalNAc", "in_short": "as §1"}, "[22]": {"molecular_target": "GlcNAc(b1-3)Gal(b1-4)GlcNAc(b1-3)[GlcNAc(b1-3)Gal(b1-4)GlcNAc(b1-3)]GalNAc", "in_short": "as §1"}, "[23]": {"molecular_target": "GlcNAc(b1-3)Gal(b1-4)GlcNAc(b1-6)[Gal(b1-3)]GalNAc", "in_short": "as §1"}, "[24]": {"molecular_target": "GlcNAc(b1-6)Gal(b1-4)GlcNAc", "in_short": "as §1"}, "[25]": {"molecular_target": "Man(a1-2)Man(a1-3)[Man(a1-2)Man(a1-6)]Man(a1-6)[Man(a1-2)Man(a1-2)Man(a1-3)]Man(b1-4)GlcNAc(b1-4)GlcNAc", "in_short": "as §1"}, "[26]": {"molecular_target": "Man(a1-2)Man(a1-3)[Man(a1-6)]Man(a1-6)[Man(a1-2)Man(a1-3)]Man(b1-4)GlcNAc(b1-4)GlcNAc", "in_short": "as §1"}, "[27]": {"molecular_target": "Man(a1-2)Man(a1-6)[Man(a1-3)]Man(a1-6)[Man(a1-2)Man(a1-2)Man(a1-3)]Man(b1-4)GlcNAc(b1-4)GlcNAc", "in_short": "as §1"}, "[28]": {"molecular_target": "Man(a1-3)[Man(a1-6)]Man(a1-6)[Man(a1-2)Man(a1-3)]Man(b1-4)GlcNAc(b1-4)GlcNAc", "in_short": "as §1"}, "[29]": {"molecular_target": "Man(a1-3)[Man(a1-6)]Man(a1-6)[Man(a1-3)]Man", "in_short": "as §1"}, "[30]": {"molecular_target": "Man(a1-3)[Man(a1-6)]Man(a1-6)[Man(a1-3)]Man(b1-4)GlcNAc(b1-4)GlcNAc", "in_short": "as §1"}, "[31]": {"molecular_target": "Neu5Ac(a2-3)Gal(b1-3)[Fuc(a1-4)]GlcNAc", "in_short": "as §1"}, "[32]": {"molecular_target": "Neu5Ac(a2-3)Gal(b1-4)[Fuc(a1-3)]GlcNAc(b1-3)Gal", "in_short": "as §1"}, "[33]": {"molecular_target": "Neu5Ac(a2-6)Gal(b1-4)GlcNAc(b1-2)Man(a1-3)[GlcNAc(b1-2)Man(a1-6)]Man(b1-4)GlcNAc(b1-4)GlcNAc", "in_short": "as §1"}, "[34]": {"molecular_target": "Neu5Ac(a2-6)Gal(b1-4)GlcNAc(b1-3)Gal(b1-4)GlcNAc(b1-6)[Gal(b1-3)]GalNAc", "in_short": "as §1"}, "[35]": {"molecular_target": "Neu5Ac(a2-6)Gal(b1-4)GlcNAc(b1-6)[Gal(b1-3)]GalNAc", "in_short": "as §1"}, "Neu5Gc(a2-6)GalNAc": {"molecular_target": "Neu5Gc(a2-6)GalNAc", "in_short": "as §1"}},
  "note": "The full list was thinned out, with the strongest signals kept by preference.",
  "data": [
    {"binder": "B1", "values": [
      {"measurement": "glycan array binding signal (z-score)", "setting": "[1]", "value": -0.111},
      {"measurement": "glycan array binding signal (z-score)", "setting": "[2]", "value": -0.11},
      {"measurement": "glycan array binding signal (z-score)", "setting": "[3]", "value": -0.113},
      {"measurement": "glycan array binding signal (z-score)", "setting": "[4]", "value": 0.415},
      {"measurement": "glycan array binding signal (z-score)", "setting": "[5]", "value": -0.073},
      {"measurement": "glycan array binding signal (z-score)", "setting": "[6]", "value": 0.249},
      {"measurement": "glycan array binding signal (z-score)", "setting": "[7]", "value": -0.112},
      {"measurement": "glycan array binding signal (z-score)", "setting": "[8]", "value": -0.103},
      {"measurement": "glycan array binding signal (z-score)", "setting": "[9]", "value": -0.111},
      {"measurement": "glycan array binding signal (z-score)", "setting": "Fuc(a1-3)GlcNAc", "value": -0.12},
      {"measurement": "glycan array binding signal (z-score)", "setting": "[10]", "value": -0.105},
      {"measurement": "glycan array binding signal (z-score)", "setting": "Fuc(a1-4)GlcNAc", "value": -0.116},
      {"measurement": "glycan array binding signal (z-score)", "setting": "[11]", "value": 0.499},
      {"measurement": "glycan array binding signal (z-score)", "setting": "[12]", "value": 0.665},
      {"measurement": "glycan array binding signal (z-score)", "setting": "[13]", "value": 0.988},
      {"measurement": "glycan array binding signal (z-score)", "setting": "[14]", "value": -0.117},
      {"measurement": "glycan array binding signal (z-score)", "setting": "[15]", "value": -0.116},
      {"measurement": "glycan array binding signal (z-score)", "setting": "[16]", "value": -0.113},
      {"measurement": "glycan array binding signal (z-score)", "setting": "[17]", "value": -0.108},
      {"measurement": "glycan array binding signal (z-score)", "setting": "Gal3S(b1-3)GalNAc", "value": -0.116},
      {"measurement": "glycan array binding signal (z-score)", "setting": "Gal6S(b1-4)Glc6S", "value": -0.107},
      {"measurement": "glycan array binding signal (z-score)", "setting": "[18]", "value": -0.116},
      {"measurement": "glycan array binding signal (z-score)", "setting": "Glc(a1-4)Glc", "value": -0.116},
      {"measurement": "glycan array binding signal (z-score)", "setting": "[19]", "value": -0.117},
      {"measurement": "glycan array binding signal (z-score)", "setting": "[20]", "value": -0.111},
      {"measurement": "glycan array binding signal (z-score)", "setting": "[21]", "value": -0.112},
      {"measurement": "glycan array binding signal (z-score)", "setting": "[22]", "value": -0.11},
      {"measurement": "glycan array binding signal (z-score)", "setting": "[23]", "value": -0.115},
      {"measurement": "glycan array binding signal (z-score)", "setting": "[24]", "value": -0.117},
      {"measurement": "glycan array binding signal (z-score)", "setting": "[25]", "value": 3.46},
      {"measurement": "glycan array binding signal (z-score)", "setting": "[26]", "value": 9.19},
      {"measurement": "glycan array binding signal (z-score)", "setting": "[27]", "value": 11.7},
      {"measurement": "glycan array binding signal (z-score)", "setting": "[28]", "value": 13.2},
      {"measurement": "glycan array binding signal (z-score)", "setting": "[29]", "value": 7.17},
      {"measurement": "glycan array binding signal (z-score)", "setting": "[30]", "value": 10.9},
      {"measurement": "glycan array binding signal (z-score)", "setting": "[31]", "value": -0.12},
      {"measurement": "glycan array binding signal (z-score)", "setting": "[32]", "value": -0.117},
      {"measurement": "glycan array binding signal (z-score)", "setting": "[33]", "value": 0.313},
      {"measurement": "glycan array binding signal (z-score)", "setting": "[34]", "value": -0.118},
      {"measurement": "glycan array binding signal (z-score)", "setting": "[35]", "value": -0.117},
      {"measurement": "glycan array binding signal (z-score)", "setting": "Neu5Gc(a2-6)GalNAc", "value": -0.114}
    ]}
  ]
}
